PubChem BioAssay (NCI)
The panel holds about 83,000 compounds, 20% with a hit somewhere; the sample as a whole holds those more often.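 Activity criterion: percent growth below 10, measured after cells in 96-well plates were exposed to a single compound concentration for 48 hours.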 Activity calls are given as the source filed them.

Columns and labels:
Assay in all cases: NCI-60 one-dose screen, 48 h (100 = growth as untreated, 0 = no growth, -100 = all killed)
Conditions in all cases: 10 µM unless noted
[1] = system: NCI-H23 lung
[2] = system: NCI-H226 lung
[3] = system: NCI-H322M lung
[4] = system: HOP-62 NSCLC
[5] = system: NCI-H460 lung
[6] = system: HOP-92 NSCLC
[7] = system: NCI-H522 lung
[8] = system: A549/ATCC NSCLC
[9] = system: 786-0 renal
[10] = system: DU-145 prostate
[11] = system: K-562 leukemia
[12] = system: MALME-3M melanoma
[13] = system: MDA-MB-231 breast
[14] = system: RXF 393 renal
[15] = system: SF-268 CNS
[16] = system: SF-295 CNS
[17] = system: SF-539 CNS
[18] = system: M14 melanoma
[19] = system: UACC-257 melanoma

Measured: growth

c1ccc2[nH]c(-c3ccc(Nc4nc(N5CCCCC5)nc(N5CCOCC5)n4)cc3)nc2c1
inactive: [1] 19.7% | [2] 32.7% | [3] 35% | [6] 43.3% | [8] 13.9% | [10] 39% | [13] 23.1% | [15] 33.8%
active: [4] -45.2% | [5] 0.809% | [7] 9.25% | [9] -57.3% | [11] -6.74% | [12] -50.2% | [14] -56.1% | [16] -51.4% | [17] 7.95% | [18] -24.5%

C=C1C(=O)O[C@H]2[C@H]1CC/C(Cn1cc(-c3ccc(F)cc3)nn1)=C\CC[C@@]1(C)O[C@@H]21
active: [1] 5.71% | [2] -31.3% | [6] -67.7% | [7] -80.4% | [9] -71.5% | [10] -71.3% | [11] -20.3% | [12] -58.1% | [13] -46.2% | [14] -68.1% | [15] 5.29% | [17] -34.6% | [18] -40.3%
inactive: [3] 80.6% | [4] 44.4% | [5] 77.4% | [8] 60.2% | [16] 86.4%

CC(=O)c1c(C)[nH]c(-c2nc3ccc(N4CCN(C)CC4)cc3[nH]2)c1-c1ccc(N(C)C)cc1
inactive: [1] 40% | [2] 47.4% | [3] 40.6% | [4] 24.6% | [5] 53% | [6] 33.1% | [7] 42.1% | [8] 40.2% | [9] 38.7% | [10] 63.9% | [11] 21.1% | [12] 26.7% | [13] 36.1% | [14] 37.2% | [15] 59.4% | [16] 43.2% | [17] 39.3% | [19] 36.4% | [18] 34.6%

C=C(C)[C@@H]1CC[C@]2(C)CC[C@]3(C)[C@H](CC[C@@H]4[C@@]5(C)CCCNC(C)(C)[C@@H]5CC[C@]43C)[C@@H]12
active: [11] 4.15%
inactive: [1] 94.1% | [2] 96.5% | [3] 99.5% | [4] 101% | [5] 48.4% | [6] 76.6% | [7] 106% | [8] 51.3% | [9] 102% | [10] 75.6% | [12] 88.9% | [13] 96.7% | [14] 88.4% | [15] 104% | [16] 106% | [17] 98.2% | [19] 107% | [18] 79.6%

CCc1ccccc1NC(=O)c1sc2nc3c(cc2c1N)CCCC3
inactive: [1] 52.7% | [2] 73.4% | [3] 74.9% | [4] 35.6% | [5] 20.6% | [6] 37.1% | [7] 15% | [8] 36.7% | [9] 44.1% | [10] 51.7% | [11] 12.1% | [12] 55.7% | [13] 51.3% | [14] 49.8% | [15] 49.2% | [16] 29.6% | [17] 13.9% | [18] 24.1%

COc1cccc(-c2nn(-c3ccccc3)cc2-c2ccnc(NCCCNS(=O)(=O)c3ccc(Br)cc3)c2)c1
inactive: [1] 52.9% | [2] 51.9% | [3] 74.4% | [4] 81% | [5] 44.3% | [6] 34.6% | [7] 54.4% | [8] 47.7% | [9] 46.4% | [10] 72.6% | [11] 19.1% | [12] 71.9% | [13] 42.4% | [14] 44.7% | [15] 55.2% | [16] 37.7% | [17] 76.3% | [18] 47.4%
